Data taken from PubChem BioAssay AID1494157 (National Center for Advancing Translational Sciences (NCATS), 2020).
Records with an inconclusive call do not appear. Calls of active or inactive are those of the source. The call rests on the fitted dose curve.

Experiment: Confirmatory qHTS for inhibitors of MERS-S pseudo-typed particle cell entry
Settings: MERS-S pseudotyped particle entry, luciferase reporter; series mostly up to 57.1 µM; activity change, negative = inhibition: at the top concentration

Compound	Potency	activity change, negative = inhibition
COC(=O)C1=C(C)NC(C)=C(C(=O)OCC(C)C)C1c1ccccc1[N+](=O)[O-] (centres undefined)	19.2 µM (active)	
CNCCCC12CCC(c3ccccc31)c1ccccc12	21.5 µM (active)	
CN1CCC[C@@H]1CCO[C@](C)(c1ccccc1)c1ccc(Cl)cc1	7.64 µM (active)	
COc1cc([C@@H]2c3cc4c(cc3C(O[C@@H]3O[C@@H]5CO[C@@H](c6cccs6)OC5[C@H](O)[C@H]3O)C3COC(=O)[C@@H]32)OCO4)cc(OC)c1O (some centres undefined)	0.271 µM (active)	
NCCNc1ccc(NCCN)c2c1C(=O)c1ccncc1C2=O	19.2 µM (active)	
CCCCN=C(N)N=C(N)N		0% (inactive)
COc1ccc2cc3[n+](cc2c1OC)CCc1cc2c(cc1-3)OCO2	9.61 µM (active)	
CC(C)C[C@H](NC(=O)[C@H](CCc1ccccc1)NC(=O)CN1CCOCC1)C(=O)N[C@@H](Cc1ccccc1)C(=O)N[C@@H](CC(C)C)C(=O)[C@@]1(C)CO1	0.192 µM (active)	
CC(C)C(=O)Oc1ccc(CO)cc1[C@H](CCN(C(C)C)C(C)C)c1ccccc1	19.2 µM (active)	
C=C(C)[C@H]1Cc2c(ccc3c2O[C@@H]2COc4cc(OC)c(OC)cc4[C@@H]2C3=O)O1	0.0136 µM (active)	
CN1CCC(=C2c3ccccc3CCc3sccc32)CC1	15.2 µM (active)	
CCn1cc(C(=O)O)c(=O)c2cc(F)c(N3CCNC(C)C3)c(F)c21 (centres undefined)		0% (inactive)
N=C(N)c1ccc(OCCCCCOc2ccc(C(=N)N)cc2)cc1	12.1 µM (active)	
COc1cccc2c1C(=O)c1c(O)c3c(c(O)c1C2=O)C[C@@](O)(C(C)=O)C[C@@H]3O[C@H]1C[C@H](N)[C@H](O)[C@H](C)O1	3.83 µM (active)	
C=CC1(C)CC(=O)C2(O)C(C)(O1)C(OC(C)=O)C(OC(=O)CCN(C)C)C1C(C)(C)CCC(O)C12C (centres undefined)		0% (inactive)
COc1cccc2c1C(=O)c1c(O)c3c(c(O)c1C2=O)C[C@@](O)(C(=O)CO)C[C@@H]3O[C@H]1C[C@H](N)[C@@H](O)[C@H](C)O1	3.83 µM (active)	
Cc1cn([C@H]2C[C@H](N=[N+]=[N-])[C@@H](CO)O2)c(=O)[nH]c1=O	0.242 µM (active)	
OCCN1CCN(CC/C=C2/c3ccccc3Sc3ccc(C(F)(F)F)cc32)CC1	12.1 µM (active)	
C[C@H]1[C@H](OC(=O)CCC(=O)O)O[C@@H]2O[C@@]3(C)CC[C@H]4[C@H](C)CC[C@@H]1[C@@]24OO3	0.857 µM (active)	
CN1CCC(=C2c3ccccc3C=Cc3ccccc32)CC1	19.2 µM (active)	
Cc1ccc(NC(=O)c2ccc(CN3CCN(C)CC3)cc2)cc1Nc1nccc(-c2cccnc2)n1	13.6 µM (active)	
COc1ccc(Cc2nccc3cc(OC)c(OC)cc23)cc1OC	4.82 µM (active)	
O=c1ccc2ccccc2o1		0% (inactive)
COC(=O)C[C@](O)(CCCC(C)(C)O)C(=O)O[C@@H]1C(OC)=C[C@]23CCCN2CCc2cc4c(cc2[C@H]13)OCO4	0.607 µM (active)	
CN1CCCCC1CCN1c2ccccc2Sc2ccc(S(C)=O)cc21 (centres undefined)	17.1 µM (active)	
O=C(Nc1ccc([N+](=O)[O-])cc1Cl)c1cc(Cl)ccc1O	0.857 µM (active)	
C=C1c2c(Cl)ccc(O)c2C(O)=C2C(=O)[C@@]3(O)C(O)=C(C(N)=O)C(=O)[C@@H](N(C)C)[C@@H]3[C@@H](O)[C@H]12	19.2 µM (active)	
CN(C)CCC=C1c2ccccc2C(C)(C)c2ccccc21	15.2 µM (active)	
CN1CC[C@H](CN2c3ccccc3Sc3ccccc32)C1	15.2 µM (active)	
